Screening data: PubChem, National Center for Advancing Translational Sciences (NCATS)
Shown are actives, neighbours in structure and some others; about 12% of the full set was active somewhere.
BAZ2B inh – blocks human BAZ2B. Q9UIF8. AlphaScreen BAZ2B-H3K14Ac peptide displacement. Potency, µM (doses to about 114 µM), hits mostly inhibitors. 4.4% of 360,000 active. AID 504333; also: nearly all actives have a fitted effect of over 60% in size
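Inhibition is scored as reduced AlphaScreen emission. The BAZ2B/b-H3(5-23)K14Ac complex (50 nM each) in PBS pH 7.4, 0.01% Tween-20 meets compound (up to 110 uM) for 30 min at RT before bead addition.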
L3MBTL1 inh – inhibitors of human L3MBTL1; AlphaScreen L3MBTL1–H3K9me1 peptide binding; Potency, µM (highest dose often 57.1 µM), hits mostly inhibitors; AID 485360; Q9Y468; 0.66% of 230,000 active; also: nearly all actives have a fitted effect of over 60% in size
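First, the protein-peptide complex forms for 30 min at room temperature (L3MBTL1 50 nM, biotinylated H3K9me1 peptide 75 nM). Next, compounds are pin-transferred and incubated 30 min. Finally, AlphaScreen beads are added and read after 30 min.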
Sfp PPTase inh – inhibitors of Bacillus subtilis Sfp phosphopantetheinyl transferase | Q9F4F7 | Biochemical Sfp PPTase activity, qHTS | Potency, µM, actives largely listed as inhibitors | 3.5% of 310,000 active | AID 1490;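 also: the enzyme is Sfp with the accession as filed and its product quenches rhodamine fluorescence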
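Reaction rates are the 30-min fluorescence difference (ex 525, em 598 nm) in wells containing 15 nM Sfp, 5 uM rhodamine-CoA and 12.5 uM BHQ-2-YbbR at pH 7.6 with 10 mM MgCl2.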
JMJD2A Tudor – blocks the human JMJD2A Tudor domain; AlphaScreen JMJD2A-Tudor / H3K4me3 peptide binding; 4.4% of 390,000 active; O75164; Potency, µM (series often up to 114 µM), hits mostly inhibitors; AID 504339; also: nearly all actives have a fitted effect of over 50% in size
Target sequence (O75164 whole entry, looked up, the tested form may be a part): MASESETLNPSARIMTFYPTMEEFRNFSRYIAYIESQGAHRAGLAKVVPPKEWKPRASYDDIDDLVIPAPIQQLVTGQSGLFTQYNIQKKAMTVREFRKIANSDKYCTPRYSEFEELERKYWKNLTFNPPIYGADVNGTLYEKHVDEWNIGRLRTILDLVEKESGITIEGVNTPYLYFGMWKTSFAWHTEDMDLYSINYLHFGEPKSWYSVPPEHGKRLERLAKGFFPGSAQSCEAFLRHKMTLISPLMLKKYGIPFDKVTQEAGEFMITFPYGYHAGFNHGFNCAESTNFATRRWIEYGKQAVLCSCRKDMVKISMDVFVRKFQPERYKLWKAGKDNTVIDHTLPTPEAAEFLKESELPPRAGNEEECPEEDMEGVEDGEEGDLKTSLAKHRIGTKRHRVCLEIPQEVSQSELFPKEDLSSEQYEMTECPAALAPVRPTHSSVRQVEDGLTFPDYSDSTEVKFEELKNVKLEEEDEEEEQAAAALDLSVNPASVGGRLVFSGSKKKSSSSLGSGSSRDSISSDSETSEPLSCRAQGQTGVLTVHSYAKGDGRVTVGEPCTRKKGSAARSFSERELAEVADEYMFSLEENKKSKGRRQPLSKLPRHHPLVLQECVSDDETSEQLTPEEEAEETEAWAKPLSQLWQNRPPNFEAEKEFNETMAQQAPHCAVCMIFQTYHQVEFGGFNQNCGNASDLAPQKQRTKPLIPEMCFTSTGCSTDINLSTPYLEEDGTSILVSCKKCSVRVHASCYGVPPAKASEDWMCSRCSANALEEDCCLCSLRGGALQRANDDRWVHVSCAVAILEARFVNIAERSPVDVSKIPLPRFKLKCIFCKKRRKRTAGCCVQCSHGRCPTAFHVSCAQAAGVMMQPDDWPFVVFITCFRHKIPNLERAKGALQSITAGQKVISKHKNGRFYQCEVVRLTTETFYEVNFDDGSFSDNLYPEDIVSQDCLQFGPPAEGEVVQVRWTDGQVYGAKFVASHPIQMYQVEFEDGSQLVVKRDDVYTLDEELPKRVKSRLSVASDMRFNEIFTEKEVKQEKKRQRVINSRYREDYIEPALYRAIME
G9a block – blocks human histone lysine methyltransferase G9a; Q96KQ7; G9a H3K9 monomethylation, AlphaScreen, 2 h; Potency, µM (doses to about 102 µM), usual class: inhibitors; 8.8% of 350,000 active; AID 504332; also: nearly all actives have a fitted effect of over 75% in size
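AlphaScreen read-out: biotin-H3K9 peptide (500 nM) methylation by 20 nM enzyme with 20 uM SAM, 2 h at room temperature after 15 min compound preincubation; anti-monomethyl H3K9 antibody plus donor/acceptor beads, 10 min dark.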
HP1b binding inh – HP1-beta chromodomain-methylated histone interaction inhibition | P83916 | AlphaScreen HP1-beta / biotin-H3K9me3 peptide binding | Potency, µM (series often up to 114 µM), most hits filed as inhibitors | 0.56% of 390,000 active; also: nearly all actives have a fitted effect of over 70% in size
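Compound inhibition of the preformed complex between 50 nM HP1-beta and 50 nM biotinylated H3K9me3 peptide was read by AlphaScreen. Buffer was PBS pH 7.4 with 0.01% Tween-20. Incubations ran 30 min at room temperature, with 10 ug/mL donor/acceptor beads.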
Large screens that a line does not name were inactive; ! = not active in a repeat. Calls follow the shape of the dose curve; as a rule, active = well fitted curve in the direction sought with a large enough effect; inconclusive = small, poorly fitted or top-dose-only effect, or another doubt; inactive = no such curve, though single readings can be large; an effect the other way counts as inactive or inconclusive.

Cc1ccc(NC2=C(N3CCOCC3)C(=O)c3ccccc3C2=O)cc1	BAZ2B inh 14µM, L3MBTL1 inh inconclusive, JMJD2A Tudor 14µM, G9a block inconclusive, HP1b binding inh 13µM
C/C=C\C(=O)Nc1cccc(C2=NOC3(C2)C[C@@H](C(N)=O)N(C(=O)CC(c2ccccc2)c2ccccc2)C3)c1 (some centres not stated)	BAZ2B inh inconclusive, JMJD2A Tudor inconclusive (no result: L3MBTL1 inh)
COc1ccc(S(=O)(=O)Nc2ccc(O)c(Sc3ncn[nH]3)c2)cc1	L3MBTL1 inh inconclusive, G9a block 13µM
COc1ccc(C(=O)NCC(=O)OCC(=O)c2cccc3ccccc23)cc1	none (no result: BAZ2B inh, L3MBTL1 inh, Sfp PPTase inh, G9a block)
COc1ccc(NC(=O)Cn2c(=O)n(CCc3ccccc3)c(=O)c3sc4ccccc4c32)cc1	none (no result: L3MBTL1 inh, Sfp PPTase inh)
Cn1cc(C(=O)NCc2ccccc2)c(=O)c2cc(S(=O)(=O)N3CCCCCC3)ccc21	none (no result: L3MBTL1 inh, Sfp PPTase inh)
CCCC(=O)Nc1ccc(C(=O)NNC(=S)NC(=O)c2cccs2)cc1	none
COc1ccc(/C=N/NC(=O)c2cc(-c3ccccc3)nc3ccccc23)c(C(=O)O)c1OC	none (no result: L3MBTL1 inh)
C=CCn1c(SCC(=O)N(C)C2CCS(=O)(=O)C2)nnc1-c1ccccc1 (configuration not stated)	G9a block 56µM (no result: Sfp PPTase inh)
CCOC(=O)N1CCN(C(=O)CSc2nnc(-c3cccc(OC)c3)o2)CC1	JMJD2A Tudor inconclusive, G9a block 50µM
[O-][N+]1=c2ccc(Nc3ccccc3)cc2=NC12CCCCC2	BAZ2B inh 20µM, L3MBTL1 inh inconclusive, JMJD2A Tudor 40µM, HP1b binding inh inconclusive (no result: G9a block)
NNc1ccc2c(C(F)(F)F)cc(C(F)(F)F)nc2n1	Sfp PPTase inh 56µM, G9a block 35µM
COc1ccc(S(=O)(=O)NCCc2cn3ccsc3n2)cc1OC	none (no result: L3MBTL1 inh, Sfp PPTase inh)
CCN(CC)c1ccc(NC(=O)CSc2nnc(C)c(=O)[nH]2)cc1	JMJD2A Tudor inconclusive, G9a block inconclusive (no result: L3MBTL1 inh, Sfp PPTase inh)
CC(C)CCNS(=O)(=O)c1ccc(N2CCCCS2(=O)=O)cc1	none (no result: L3MBTL1 inh, Sfp PPTase inh)
O=C(Oc1ccc(=O)n(-c2ccccc2)n1)c1ccc(F)cc1	G9a block inconclusive
CC(=O)c1cccc(NC(=O)/C(=C\c2ccco2)NC(=O)c2ccco2)c1	none (no result: L3MBTL1 inh)
COCCn1nnnc1C(c1cccc(C#N)c1)N1CCCCCC1 (configuration not stated)	BAZ2B inh inconclusive, G9a block 45µM
Cn1cnc([N+](=O)[O-])c1Sc1ncnc2nc[nH]c12	Sfp PPTase inh 79µM!
CCN(CC)c1ccc(S(=O)(=O)N2CCOCC2)cc1NC(=O)COC(=O)/C=C/c1ccc(C)o1	G9a block 45µM (no result: Sfp PPTase inh)
O=C(Cc1ccc(Cl)cc1)Nc1cccc(S(=O)(=O)Nc2ccccc2F)c1	none
CN(Cc1ccco1)c1ccnc(-c2ccoc2)n1	Sfp PPTase inh 50µM (no result: BAZ2B inh, L3MBTL1 inh, JMJD2A Tudor, G9a block, HP1b binding inh)
Nc1ccc(-n2nc3ccccc3n2)cc1	none (no result: BAZ2B inh, L3MBTL1 inh, Sfp PPTase inh, G9a block)
CCOc1ccccc1NC(=O)c1nc(S(=O)(=O)Cc2ccccc2)ncc1Cl	G9a block 40µM (no result: L3MBTL1 inh)
COc1ccccc1CNC(=O)C12CC3CC(CC(C3)C1)C2	JMJD2A Tudor 79µM (no result: G9a block)
CSc1ncc(C(=O)NCc2ccc(C)cc2)c(-c2ccccc2)n1	none (no result: L3MBTL1 inh, Sfp PPTase inh)
CCN(CC)S(=O)(=O)c1cc(NC(=O)c2ccccc2OCc2c(C)noc2C)ccc1C	JMJD2A Tudor 89.1µM (no result: BAZ2B inh, L3MBTL1 inh, Sfp PPTase inh, G9a block)
Cc1[nH]n(-c2ccc([N+](=O)[O-])cc2)c(=O)c1C=NCCc1c(C)[nH]c2ccccc12	Sfp PPTase inh 79.4µM
O=C(NC1(O)C(=O)c2ccccc2C1=O)c1ccccc1	L3MBTL1 inh inconclusive, Sfp PPTase inh inconclusive, G9a block 45µM
CCCC(=O)NC(=S)Nc1ccc(NC(=O)c2cccs2)cc1	G9a block 11µM (no result: L3MBTL1 inh)
Cc1cc(O)c(/C=N/Nc2ccccc2)c(=O)o1	BAZ2B inh inconclusive, Sfp PPTase inh 18µM, JMJD2A Tudor 8.9µM, G9a block inconclusive
O=C(O)c1cc(C(=O)O)cc(N2C(=O)CSC2=S)c1	BAZ2B inh inconclusive, G9a block 18µM (no result: L3MBTL1 inh)
O=C1/C(=C\c2ccccn2)SC(=S)N1Nc1ncc(C(F)(F)F)cc1Cl	BAZ2B inh 79µM, Sfp PPTase inh 50µM, JMJD2A Tudor 56µM, G9a block 10µM
CC(=O)N1CCN(C(=O)C(Cc2ccccc2)NC(=O)c2ccccc2)CC1 (configuration not stated)	none (no result: Sfp PPTase inh)
CSc1ccc(NC(=O)Nc2ccc(C(=O)NCC(=O)O)cc2)cc1	BAZ2B inh 50µM, JMJD2A Tudor 56µM, G9a block 35µM
